NALP1 inh = inhibitors of NALP1 inflammasome in yeast; S. cerevisiae NALP1/ASC/caspase-1 growth, X-gal OD620, 72 h; actives 0.61% (n = 280,000); AID 2071; inhibition, % at 10 µM; in the data active = inhibition mostly above about 24%, no sharp cut-off; inactive = mostly below about 32%
tim10-1 inh = growth inhibitors of tim10-1 mutant yeast; AID 463190; actives 2.2% (n = 330,000); inhibition, % at 20 µM; S. cerevisiae tim10-1 ts strain growth, BacTiter-Glo, 24 h;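 active = inhibition of at least 40%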;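 also: mutant grown at 25 °C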
V-ATPase pHluor = yeast V-ATPase proton transport regulation by pHLuorin | response, % at 10 µM | actives 0.37% (n = 350,000) | S. cerevisiae, pHLuorin cytosolic pH fluorescence | AID 504577; in the data active = response mostly above about 7.3%, no sharp cut-off; inactive = mostly below about 5.4%; also: actives read high
tim23-1 inh = inhibits growth of tim23-1 mutant yeast; S. cerevisiae tim23-1 growth, BacTiter-Glo luminescence, 24 h; inhibition, % at 20 µM; actives 1.3% (n = 330,000); AID 463212;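 active = growth inhibition of the mutant yeast at or above 50%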;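 also: temperature-sensitive mutant grown at 25 °C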
TIM10 inh = growth inhibitors of TIM10 yeast strain; S. cerevisiae TIM10 strain growth, BacTiter-Glo luminescence, 24 h; inhibition, % at 10 µM; actives 1.4% (n = 330,000); AID 463195;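 active = inhibition of 40% or more at the single tested concentration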;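 also: wild-type TIM10 isogenic control strain grown at permissive 25 °C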
NALP3 yeast inh = blocks the NALP3 inflammasome reconstituted in yeast | Yeast reconstituted NLRP3/ASC/caspase-1, beta-gal luminescence, 24 h | inhibition, % at 10 µM | actives 0.39% (n = 330,000);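 active = inhibition of 50% or more; inactive = inhibition below 50%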
tim10-1 conf = confirmation of tim10-1 mutant yeast growth inhibitors | shares compounds with tim10-1 inh | S. cerevisiae tim10-1 ts strain growth, BacTiter-Glo, 24 h | inhibition, % at 20 µM | actives 56% (n = 7,400) | AID 463213;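 active = inhibition of yeast growth at or above a set limit in either of two repeat tests at 20 µM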;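 also: tim10-1 mutant grown at permissive 25 °C to find synthetic lethal compounds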
Numbers stand for hits. The list is not random: actives were taken first. Their share in the collection is about 4.2%.

Results for CCN1CCN(c2ccc(N3CCN(S(=O)(=O)c4cccc([N+](=O)[O-])c4)CC3)nn2)CC1 ?
V-ATPase pHluor: inactive

Results for Cc1cc(C)n(-c2cc(C(C)(C)C)nc3c(-c4ccc(Cl)cc4)cnn23)n1 ?
NALP1 inh: inactive; tim10-1 inh: inactive; V-ATPase pHluor: inactive; tim23-1 inh: inactive; TIM10 inh: inactive; NALP3 yeast inh: inactive; tim10-1 conf: inactive

Results for COc1ccc(Cn2c(-c3ccco3)nc3c(c(=O)c4ccccc4n3C)c2=O)cc1 ?
tim10-1 inh: inactive; V-ATPase pHluor: inactive; tim23-1 inh: inactive; TIM10 inh: inactive; NALP3 yeast inh: inactive

What do the screens show for `O=C(Nc1ccc(C(=O)N2CCN(c3ccccn3)CC2)cc1)c1ccc(Br)o1`?
tim10-1 inh: 46; V-ATPase pHluor: inactive; tim23-1 inh: inactive; TIM10 inh: inactive; NALP3 yeast inh: inactive; tim10-1 conf: inactive

Results for O=C(Cn1cncn1)NCc1cccc(C(F)(F)F)c1 ?
NALP1 inh: inactive; tim10-1 inh: inactive; V-ATPase pHluor: inactive; tim23-1 inh: inactive; TIM10 inh: inactive; NALP3 yeast inh: inactive

Results for Cc1ccnc(Sc2ccc([N+](=O)[O-])cc2[N+](=O)[O-])n1 ?
NALP1 inh: inactive; tim10-1 inh: 59.2; V-ATPase pHluor: inactive; tim23-1 inh: inactive; TIM10 inh: inactive; NALP3 yeast inh: inactive; tim10-1 conf: 52.7

How did CC(c1ccccc1)N1C(=O)OC(C)(C)C1(C)O (stereo unspecified) do in these assays?
tim10-1 inh: inactive; V-ATPase pHluor: inactive; tim23-1 inh: inactive; TIM10 inh: inactive; NALP3 yeast inh: inactive

How did CCC(=O)N1c2ccc(S(=O)(=O)CCC(=O)N3CCn4c3nc3ccccc34)cc2CC1C (stereo unspecified) do in these assays?
NALP1 inh: inactive; tim10-1 inh: 44.7; V-ATPase pHluor: inactive; tim23-1 inh: inactive; TIM10 inh: inactive; NALP3 yeast inh: inactive; tim10-1 conf: inactive

How did COc1ccc(CC(=O)O/N=C(\N)Cc2cccc3ccccc23)cc1OC do in these assays?
NALP1 inh: inactive; tim10-1 inh: 57.7; V-ATPase pHluor: inactive; tim23-1 inh: inactive; TIM10 inh: inactive; NALP3 yeast inh: inactive; tim10-1 conf: 47.8

How did O=C1[C@H]2[C@@H](C(=O)N1c1cc(Cl)cc(Cl)c1)[C@]1(C(=O)Nc3ccccc31)N1CCC[C@@H]21 do in these assays?
NALP1 inh: inactive; tim10-1 inh: 45; V-ATPase pHluor: inactive; tim23-1 inh: inactive; TIM10 inh: inactive; NALP3 yeast inh: inactive; tim10-1 conf: inactive

How did CCOc1ccc(N(CC(=O)Nc2c(C)cccc2C)S(=O)(=O)c2c(C)[nH]c(=O)[nH]c2=O)cc1 do in these assays?
tim10-1 inh: inactive; V-ATPase pHluor: inactive; tim23-1 inh: inactive; TIM10 inh: inactive; NALP3 yeast inh: inactive

Results for Cc1ccccc1NC1=C(Cl)C(=O)OC1OC(=O)c1ccccc1C (stereo unspecified) ?
NALP1 inh: inactive; tim10-1 inh: 40.2; V-ATPase pHluor: inactive; tim23-1 inh: inactive; TIM10 inh: inactive; NALP3 yeast inh: inactive; tim10-1 conf: inactive

How did O=C(COC(=O)C1(c2ccc(Cl)cc2)CCCC1)Nc1ncc(C(F)(F)F)cc1Cl do in these assays?
NALP1 inh: inactive; tim10-1 inh: 41.9; V-ATPase pHluor: inactive; tim23-1 inh: inactive; TIM10 inh: inactive; NALP3 yeast inh: inactive; tim10-1 conf: inactive

How did Cc1ccc(C)c(N2CCN(C(=O)c3ccc4nc(-c5ccco5)c(-c5ccco5)nc4c3)CC2)c1 do in these assays?
NALP1 inh: inactive; tim10-1 inh: 43.7; V-ATPase pHluor: inactive; tim23-1 inh: inactive; TIM10 inh: inactive; NALP3 yeast inh: inactive; tim10-1 conf: 37.0

Results for O=C(OCC(=O)N1CCCc2ccccc21)c1ccc(Br)o1 ?
NALP1 inh: inactive; tim10-1 inh: inactive; V-ATPase pHluor: inactive; tim23-1 inh: inactive; TIM10 inh: inactive; NALP3 yeast inh: inactive

Results for CCOc1cccc2cc(C(=O)NC(C)c3ccccc3)c(=N)oc12 (stereo unspecified) ?
NALP1 inh: inactive; tim10-1 inh: inactive; V-ATPase pHluor: inactive; tim23-1 inh: inactive; TIM10 inh: inactive; NALP3 yeast inh: inactive

How did Cc1cccc(NC(=S)N(CCN2CCOCC2)Cc2ccccc2F)c1 do in these assays?
NALP1 inh: inactive; tim10-1 inh: 42; V-ATPase pHluor: inactive; tim23-1 inh: inactive; TIM10 inh: inactive; NALP3 yeast inh: inactive; tim10-1 conf: inactive

What do the screens show for `COc1cc(-c2c(C#N)c(N)nc3c2CCCC3)ccc1O`?
NALP1 inh: inactive; tim10-1 inh: inactive; V-ATPase pHluor: inactive; tim23-1 inh: inactive; TIM10 inh: inactive; NALP3 yeast inh: inactive

What do the screens show for `CC(=O)c1ccc(NC(=S)NC(C)c2ccc(Cl)cc2Cl)cc1` (stereo unspecified)?
NALP1 inh: inactive; tim10-1 inh: 55.7; V-ATPase pHluor: inactive; tim23-1 inh: inactive; TIM10 inh: inactive; NALP3 yeast inh: inactive; tim10-1 conf: 33.4

How did COc1ccc(/C(N)=N/OC(=O)c2cccs2)cc1OC do in these assays?
NALP1 inh: inactive; tim10-1 inh: 66; V-ATPase pHluor: inactive; tim23-1 inh: inactive; TIM10 inh: inactive; NALP3 yeast inh: inactive; tim10-1 conf: 53

What do the screens show for `COc1ccccc1-c1nnc(SC(C)C(=O)NCC2CCCO2)n1C` (stereo unspecified)?
V-ATPase pHluor: inactive

What do the screens show for `Cc1ccc(OCCNc2cc(N3CCN(CCO)CC3)ccc2[N+](=O)[O-])cc1C`?
NALP1 inh: inactive; tim10-1 inh: 43; V-ATPase pHluor: inactive; tim23-1 inh: inactive; TIM10 inh: inactive; NALP3 yeast inh: inactive; tim10-1 conf: inactive

Results for Cc1cccc(NC(=O)COC(=O)c2ccc([N+](=O)[O-])o2)c1C ?
NALP1 inh: inactive; tim10-1 inh: inactive; V-ATPase pHluor: inactive; tim23-1 inh: inactive; TIM10 inh: inactive; NALP3 yeast inh: inactive

Results for CCOC(=O)c1cnc2c(C(F)(F)F)cccc2c1N1CCN(C)CC1 ?
NALP1 inh: inactive; tim10-1 inh: inactive; V-ATPase pHluor: inactive; tim23-1 inh: inactive; TIM10 inh: inactive; NALP3 yeast inh: inactive

Results for CC(=O)N1CCN(c2ccc(NC(=O)C(C)Oc3ccc(Cl)cc3Cl)cc2)CC1 (stereo unspecified) ?
NALP1 inh: inactive; tim10-1 inh: 45; V-ATPase pHluor: inactive; tim23-1 inh: inactive; TIM10 inh: inactive; NALP3 yeast inh: inactive; tim10-1 conf: 31

Results for CC(=O)c1cnc2nc(SCc3ccc(C)cc3)nn2c1C ?
NALP1 inh: inactive; tim10-1 inh: inactive; V-ATPase pHluor: inactive; tim23-1 inh: inactive; TIM10 inh: inactive; NALP3 yeast inh: inactive

What do the screens show for `COc1cccc(C(=O)Nc2cc(=O)n(C)c(=O)n2C)c1OC`?
NALP1 inh: inactive; tim10-1 inh: inactive; V-ATPase pHluor: inactive; tim23-1 inh: inactive; TIM10 inh: inactive; NALP3 yeast inh: inactive
